# From the supplement of paper PMC6897291
# Assays:
# RIVA [1] = experiment: growth inhibition by drug plus 177Lu-lilotomab satetraxetan (1 - RLU/untreated control) (fraction); higher = stronger inhibition; conditions: 177Lu-lilotomab satetraxetan 0.5 ug/ml
# How it was run: (§1)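 Growth inhibition was calculated from RealTime-Glo RLU against untreated no-drug wells. Values equal 1 − RLU/mean of 48 untreated no-drug wells per plate, read daily from day 3 after 1 h at 37°C. RIVA and U-2932 cells, with or without 18 h pretreatment by a radiolabelled anti-CD37 antibody conjugate (~600 MBq/mg; 0.5 µg/ml RIVA, 1 µg/ml U-2932), were washed and plated at 3,000 cells/well on compound-printed plates at 10/100 nM (RIVA) or 10/1,000 nM (U-2932).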
# U-2932 [2] = experiment: growth inhibition by drug alone (1 - RLU/untreated control) (fraction); higher = stronger inhibition; conditions: 177Lu-lilotomab satetraxetan 0 ug/ml
# How it was run: as §1
# RIVA [3] = experiment: as above; conditions: 177Lu-lilotomab satetraxetan 0 ug/ml
# How it was run: as §1
# U-2932 [4] = experiment: growth inhibition by drug plus 177Lu-lilotomab satetraxetan (1 - RLU/untreated control) (fraction); higher = stronger inhibition; conditions: 177Lu-lilotomab satetraxetan 1 ug/ml
# How it was run: as §1
SMILES,"growth inhibition by drug plus 177Lu-lilotomab satetraxetan (RIVA [1]; 100 nM, time (day): 5)","growth inhibition by drug plus 177Lu-lilotomab satetraxetan (RIVA [1]; 100 nM, time (day): 6)","growth inhibition by drug alone (U-2932 [2]; 10 nM, time (day): 3)","growth inhibition by drug alone (U-2932 [2]; 10 nM, time (day): 4)","growth inhibition by drug alone (U-2932 [2]; 10 nM, time (day): 5)","growth inhibition by drug alone (U-2932 [2]; 10 nM, time (day): 6)","growth inhibition by drug alone (U-2932 [2]; 1000 nM, time (day): 3)","growth inhibition by drug alone (U-2932 [2]; 1000 nM, time (day): 4)","growth inhibition by drug alone (U-2932 [2]; 1000 nM, time (day): 5)","growth inhibition by drug alone (U-2932 [2]; 1000 nM, time (day): 6)","growth inhibition by drug alone (RIVA [3]; 10 nM, time (day): 3)","growth inhibition by drug alone (RIVA [3]; 10 nM, time (day): 4)","growth inhibition by drug alone (RIVA [3]; 10 nM, time (day): 5)","growth inhibition by drug alone (RIVA [3]; 10 nM, time (day): 6)","growth inhibition by drug alone (RIVA [3]; 100 nM, time (day): 3)","growth inhibition by drug alone (RIVA [3]; 100 nM, time (day): 4)","growth inhibition by drug alone (RIVA [3]; 100 nM, time (day): 5)","growth inhibition by drug alone (RIVA [3]; 100 nM, time (day): 6)","growth inhibition by drug plus 177Lu-lilotomab satetraxetan (U-2932 [4]; 10 nM, time (day): 3)","growth inhibition by drug plus 177Lu-lilotomab satetraxetan (U-2932 [4]; 10 nM, time (day): 4)","growth inhibition by drug plus 177Lu-lilotomab satetraxetan (U-2932 [4]; 10 nM, time (day): 5)","growth inhibition by drug plus 177Lu-lilotomab satetraxetan (U-2932 [4]; 10 nM, time (day): 6)","growth inhibition by drug plus 177Lu-lilotomab satetraxetan (U-2932 [4]; 1000 nM, time (day): 3)","growth inhibition by drug plus 177Lu-lilotomab satetraxetan (U-2932 [4]; 1000 nM, time (day): 4)","growth inhibition by drug plus 177Lu-lilotomab satetraxetan (U-2932 [4]; 1000 nM, time (day): 5)","growth inhibition by drug plus 177Lu-lilotomab satetraxetan (U-2932 [4]; 1000 nM, time (day): 6)","growth inhibition by drug plus 177Lu-lilotomab satetraxetan (RIVA [1]; 10 nM, time (day): 3)","growth inhibition by drug plus 177Lu-lilotomab satetraxetan (RIVA [1]; 10 nM, time (day): 4)","growth inhibition by drug plus 177Lu-lilotomab satetraxetan (RIVA [1]; 10 nM, time (day): 5)","growth inhibition by drug plus 177Lu-lilotomab satetraxetan (RIVA [1]; 10 nM, time (day): 6)","growth inhibition by drug plus 177Lu-lilotomab satetraxetan (RIVA [1]; 100 nM, time (day): 3)","growth inhibition by drug plus 177Lu-lilotomab satetraxetan (RIVA [1]; 100 nM, time (day): 4)"
Nc1nc(Cl)nc2c1ncn2[C@@H]1O[C@H](CO)[C@@H](O)[C@@H]1F [Clofarabine],0.943,0.959,–,–,–,–,–,–,–,–,–,–,–,–,–,–,–,–,–,–,–,–,–,–,–,–,–,–,–,–,–,–
CCCCCCCCc1ccc(CCC(N)(CO)CO)cc1 [Fingolimod (FTY720)],0.474,0.484,0.0955,0.0585,0.0453,-0.1,0.0228,0.0231,0.00428,-0.0571,0.0298,0.0648,-0.0103,-0.296,-0.16,-0.13,-0.129,-0.231,0.0534,0.0695,0.13,0.219,-0.0305,0.0614,0.0905,0.203,0.437,0.577,0.586,0.614,0.364,0.447
O=C(O)CC[C@H]1CC[C@@](c2cc(F)ccc2F)(S(=O)(=O)c2ccc(Cl)cc2)CC1,0.543,0.556,0.105,0.0715,-0.0926,-0.0883,0.0344,0.041,-0.0603,-0.0323,0.072,0.0162,-0.0366,-0.42,-0.186,-0.2,-0.179,-0.202,0.00844,0.0724,0.123,0.147,0.000893,0.0697,0.0856,0.142,0.613,0.631,0.645,0.643,0.453,0.522
CS(=O)(=O)CCNCc1ccc(-c2ccc3ncnc(Nc4ccc(OCc5cccc(F)c5)c(Cl)c4)c3c2)o1 [Lapatinib Ditosylate (Tykerb)],0.487,0.486,0.0817,0.081,0.00227,-0.0646,0.0164,0.0506,-0.0238,-0.169,-0.0232,0.00959,-0.0719,-0.295,-0.283,-0.179,-0.183,-0.291,0.108,0.154,0.199,0.225,0.0709,0.127,0.153,0.277,0.649,0.657,0.672,0.674,0.379,0.475
Cc1c(CCOc2ccc(C(=O)O)cc2)c2cc(Cl)ccc2n1C(c1ccccc1)c1ccccc1,0.419,0.435,0.00805,-0.00114,-0.0847,-0.0955,-0.0489,-0.0693,-0.125,-0.133,-0.14,-0.201,-0.294,-0.473,-0.448,-0.454,-0.564,-0.758,-0.0474,-0.0119,0.00779,0.0213,0.0043,0.0519,0.061,0.147,0.505,0.573,0.594,0.582,0.296,0.41
NC(=O)c1ccc(-c2nc(-c3ccccn3)c(-c3ccc4c(c3)OCO4)[nH]2)cc1,0.528,0.52,0.107,0.0821,-0.071,-0.0929,0.0294,0.069,-0.0548,-0.0669,0.151,0.132,0.0924,-0.233,-0.221,-0.199,-0.195,-0.245,0.0841,0.129,0.164,0.198,0.0479,0.102,0.125,0.211,0.633,0.64,0.642,0.63,0.438,0.521
CC[C@H]1OC(=O)[C@H](C)[C@@H](O[C@H]2C[C@@](C)(OC)[C@@H](O)[C@H](C)O2)[C@H](C)[C@@H](O[C@@H]2O[C@H](C)C[C@H](N(C)C)[C@H]2O)[C@](C)(O)C[C@@H](C)CN(C)[C@H](C)[C@@H](O)[C@]1(C)O [Azithromycin (Zithromax)],0.576,0.561,0.204,0.13,0.0304,-0.0338,0.0821,0.11,0.0532,-0.0307,0.16,0.206,0.16,0.0424,0.0514,0.129,0.0797,-0.0131,0.138,0.178,0.198,0.299,0.0676,0.168,0.163,0.224,0.526,0.619,0.633,0.639,0.499,0.586
CC(=O)O[C@]1(C(C)=O)CC[C@H]2[C@@H]3C[C@H](C)C4=CC(=O)CC[C@]4(C)[C@H]3CC[C@@]21C [Medroxyprogesterone acetate],0.409,0.427,0.141,0.111,0.0166,-0.207,0.107,0.162,0.15,0.056,-0.0698,-0.099,-0.346,-0.679,-0.507,-0.273,-0.35,-0.619,0.0781,0.0764,0.144,0.108,0.102,0.176,0.224,0.336,0.422,0.555,0.543,0.565,0.235,0.389
CC(C)c1onc(-c2c(Cl)cccc2Cl)c1COc1ccc(/C=C/c2cccc(C(=O)O)c2)c(Cl)c1,0.554,0.538,0.0964,0.0881,0.0536,0.0511,-0.008,0.0242,-0.0241,-0.208,0.157,0.0681,0.0301,-0.185,0.0922,0.0619,0.0293,-0.0245,0.0329,0.0686,0.0726,0.0791,-0.0283,0.0526,0.0247,0.0113,0.473,0.542,0.562,0.583,0.522,0.552
CN(C)c1ccccc1CN1CCCN(Cc2ccccc2N(C)C)C1c1ccncc1,0.504,0.487,0.0601,0.0484,-0.0775,-0.0436,-0.0515,0.0164,-0.0723,-0.322,-0.0275,-0.0402,-0.0946,-0.333,-0.107,-0.0882,-0.101,-0.219,-0.0506,-0.00857,0.0315,0.0251,-0.133,-0.00158,-0.031,-0.0122,0.403,0.514,0.537,0.54,0.416,0.506
CNC(=O)c1cc(Oc2ccc(NC(=O)Nc3ccc(Cl)c(C(F)(F)F)c3)cc2)ccn1 [Sorafenib (Nexavar)],0.594,0.583,0.065,0.061,0.0056,-0.0896,0.0548,0.172,0.16,0.0821,-0.0351,-0.0584,-0.0811,-0.269,-0.171,-0.0734,-0.0752,-0.125,-0.0368,-0.00107,-0.00478,0.0413,-0.000329,0.177,0.189,0.145,0.328,0.487,0.498,0.507,0.415,0.561
Nc1cccc2c1C(=O)N(C1CCC(=O)NC1=O)C2=O (stereo not given) [Pomalidomide],0.434,0.443,0.00761,0.0144,-0.0587,-0.183,0.0958,0.25,0.271,0.309,-0.0396,-0.0278,-0.0766,-0.254,-0.0764,-0.115,-0.132,-0.196,0.0211,0.034,0.0448,0.147,0.233,0.391,0.414,0.472,0.434,0.529,0.549,0.555,0.439,0.414
Cn1cc(-c2ccc3nnc(C(F)(F)c4ccc5ncccc5c4)n3n2)cn1,0.428,0.429,-0.0908,-0.108,-0.0614,-0.0112,-0.151,-0.112,-0.0976,0.0327,-0.216,-0.252,-0.259,-0.266,-0.157,-0.252,-0.203,-0.226,-0.0849,-0.0323,0.0158,0.0612,-0.131,-0.0707,-0.0177,0.142,0.285,0.449,0.457,0.453,0.342,0.401
CO[C@@H](C(=O)N1Cc2[nH]nc(NC(=O)c3ccc(N4CCN(C)CC4)cc3)c2C1)c1ccccc1,0.685,0.776,0.0385,-0.0423,-0.0829,-0.0542,0.206,0.258,0.259,0.368,-0.0286,-0.0311,-0.0917,-0.234,0.138,0.0638,0.148,0.29,0.00406,0.0748,0.116,0.142,0.398,0.469,0.53,0.634,0.555,0.594,0.603,0.604,0.514,0.615
O=C(O)C(=O)O.[NH-]C1CCCCC1[NH-].[Pt+2] (stereo not given) [Oxaliplatin (Eloxatin)],0.534,0.531,0.138,0.113,-0.0491,-0.0738,0.613,0.565,0.489,0.46,0.335,0.288,0.293,0.22,-0.171,-0.0865,-0.121,-0.155,0.123,0.163,0.223,0.284,0.675,0.638,0.604,0.608,0.6,0.598,0.621,0.626,0.453,0.516
